Bioassay records (PubChem BioAssay)
FMDV antiviral: Primary qHTS Assay for Foot and Mouth Disease Virus Antivirals against NCGC Sytravon and CBC Compound Libraries: Firefly Luciferase Signal; FMDV antiviral cell assay, firefly luciferase signal; Potency, µM (doses to about 57.5 µM), inactives show at the highest dose activity change, negative = inhibition, most hits filed as inhibitors; 120,000 tested, 0.23% active; note: nearly all actives have a fitted effect of over 60% in size
FMDV Renilla: Primary qHTS Assay for Foot and Mouth Disease Virus Antivirals against NCGC Sytravon and CBC Compound Libraries: Renilla Luciferase Signal; FMDV replicon cells, Renilla luciferase signal; Potency, µM (doses to about 57.5 µM), for the others: at the highest dose activity change, negative = inhibition, usual class: inhibitors; 120,000 tested, 0.32% active; note: nearly all actives have a fitted effect of over 55% in size
* marks the source's active call; other numbers are inactive results; u = inconclusive; [ ] = another dose, or the depositor's remark. This is a sample that favours compounds with a hit; in the whole collection about 0.45% have one here. Calls come from the whole dose curve. % is set by controls: 0 for no effect and ±100 for the full control effect; potency is the fitted concentration of half-maximal effect.

SMILES	FMDV antiviral	FMDV Renilla
COC(=O)c1ccccc1NC(=O)CN1C(=O)CN=C(c2ccccc2Cl)c2cc(Cl)ccc21	-28.6%	-9.7%
CC(C)Sc1nc2c(c(=O)n(C)c(=O)n2C)n1Cc1ccccc1Cl	3.4%	-7.6%
CCn1c2c(c(=O)n3ncc(C(=O)N4CCN(c5ccc(C(C)=O)cc5)CC4)c13)CN(Cc1ccc(OC)cc1)CC2	u	22.4µM*
Cc1nc2ccccc2c(=O)n1-c1ccc(NC(=O)c2ccc([N+](=O)[O-])cc2)cc1	u	2.82µM*
COc1ccccc1NC(=O)Cc1nn(C)c(=O)c2ccccc12	10µM*	10µM*
CCS(=O)(=O)N1CCc2cc(C(=O)Nc3ccc(C)c(Cl)c3)ccc21	95.9%	22.2%
CN(CC(=O)N(C)C1CCCc2ccccc21)c1ncnc2nc[nH]c12 (stereo not drawn)	-11.4%	-15.6%
COc1cc(/C=N/O)c(Br)cc1OCC(=O)NN	49.6%	74.3%
CC1=C(C(=O)OC(C)C)C(c2cccnc2)c2c(nc(SCC(C)C)[nH]c2=O)N1 (stereo not drawn)	8.5%	6.9%
COc1ccc(Nc2cc(C)nc(Nc3ccc(NC(=O)CC(C)(C)C)cc3)n2)cc1	u	22.4µM*
Cc1ccc(OCCn2cc(C(=O)C3CC3)c3ccccc32)cc1	68.5%	41.2%
Cc1cccc(Oc2ccc(NC(=O)c3ccc4c(c3)NC(=O)CS4)cc2)c1	u	22.4µM*
CC(C)OCCCNC(=O)CCc1ncc(-c2ccc(F)cc2F)o1	2.0%	-8.2%
COc1cc(/C=N/O)ccc1OC(F)F	-3.5%	-0.8%
CC(NC(=O)Cc1cccc(C(F)(F)F)c1)c1ccc(F)cc1F (stereo not drawn)	-0.2%	21.3%
Cc1ccc(-c2csc(NC(=O)c3cnc4c(cnn4C(C)C)c3)n2)cc1C	11.2µM*	u
CCCc1cc(=O)oc2cc(C)cc(OCC(=O)NCCCO)c12	-8.6%	-6.1%
CC(=O)c1c(C)[nH]c(C(=O)C(C)OC(=O)c2ccc(F)cc2)c1C (stereo not drawn)	-24.1%	-6.3%[1.06 µM]
COc1cc(/C=C/C(=O)c2cccs2)ccc1O	128.3%	18.4%
O=C(Nc1cccc2ccccc12)c1cccn2c(-c3ccccc3F)nnc12	7.8%	2.2%
N#Cc1c(NCCO)nc(-c2ccco2)c2c1CCCC2	-12.4%	-11.8%
COc1ccc(N2C(=O)c3ccccc3NC2c2ccc(F)cc2)cc1 (stereo not drawn)	45.3%	-1.1%
CCc1noc(COc2ccc(C(=O)NC)cc2)n1	94.4%	-5.2%
COC(=O)C1(NC(=O)COc2cccc(F)c2)CCCCC1	2.4%	12.0%
Cc1ccc(CCNC(=O)C(C)n2nc(C)c3c(C)n(-c4ccc(C)cc4)nc3c2=O)cc1 (stereo not drawn)	u	12.6µM*
SMILES	FMDV antiviral	FMDV Renilla
CS(=O)(=O)N1CCCc2cc(C(=O)c3cc4ccccc4o3)ccc21	-17.3%	u
Cc1ccccc1CNc1ncnc2ccccc12	11.2µM*	u
CC(=O)N1CCN(Cc2coc(-c3ccc(Cl)cc3)n2)CC1	12.0%	u
N#Cc1nc(-c2ccco2)oc1N1CCN(C(=O)CNC(c2ccccc2)c2ccccc2)CC1	u	10µM*
CC(Cn1cccn1)NC(=O)N1CCCN(Cc2cccs2)CC1 (stereo not drawn)	3.9%	5.1%
COc1ccc(Nc2cc(C)nc(NCc3ccccc3)n2)cc1	0.3%	-23.8%
CCCCn1c(=O)[nH]c(=O)c2c1nc(CCC(=O)Nc1cccc(C)c1C)n2CC(C)C	18.1%	34.8%
CCOC(=O)C1=C(C(F)(F)F)Nc2ncnn2C1c1ccc(F)cc1 (stereo not drawn)	19.9%	19.9%
C[C@@H](O[C@H]1OCCN(Cc2n[nH]c(=O)[nH]2)[C@H]1c1ccc(F)cc1)c1cc(C(F)(F)F)cc(C(F)(F)F)c1	u	31.6µM*
CC(=O)c1cn(CCOc2cccc3ccccc23)c2ccccc12	u	12.6µM*
C=CCNC(=O)NC(=O)COC(=O)c1c(C)c(CC)nc2ccccc12	17.8µM*	25.1µM*
CCCS(=O)(=O)c1ncc(Cl)c(C(=O)N(Cc2ccccc2)Cc2ccco2)n1	22.4µM*	4.5%
Cc1ccc(S(=O)(=O)N2CCN(C(=O)c3cc4cc(C)ccc4nc3C)CC2)cc1	13.7%	2.6%
CCn1c(C)c(/C=C/c2cc[n+](C)cc2)c2ccccc21	u	14.1µM*
COc1ccc(-c2nc(C)c(-c3ccccc3)s2)cc1	267.4%	24.8%
Cc1ccc(N(C)S(=O)(=O)c2cc3c(cc2Cl)Oc2ccc(C)cc2NC3=O)cc1	-18.2%	6.3%
CCc1nc2ccccc2n1CC(=O)Nc1cccc(C#N)c1	-17.0%	-17.4%
Cc1cc(C(=O)NNC(=O)CCC2CCCCC2)c2ccccc2n1	16.2%	13.0%[1.06 µM]
Cn1c(=O)c2c(nc(NCCO)n2Cc2cccc(Br)c2)n(C)c1=O	u	12.6µM*
COc1ccc(CCNc2oc(-c3ccc(OC)c(OC)c3)nc2C#N)cc1OC	-7.3%	-7.0%
C(#CCN1CCN(CC#CCOCc2ccccc2)CC1)COCc1ccccc1	-6.6%	-3.5%
CC(=O)N1CCCc2ccc(NC(=O)c3ccc(OC(C)C)cc3)cc21	u	-4.1%
N#C/C(=C\c1ccc(-c2ccccc2Cl)o1)c1ccc(F)cc1	188.5%	9.2%
CC1CCCCC1NC(=S)Nc1cccc2cnccc12 (stereo not drawn)	14.1µM*	u
Cc1ccc(CN2C3=NCCCN3c3ccccc32)cc1	7.5%	-7.7%
SMILES	FMDV antiviral	FMDV Renilla
COc1ccc(Nc2nc3ccccc3nc2NS(=O)(=O)c2cccc(Cl)c2)cc1	4.0%	53.6%
O=C(O)C(c1c[nH]c2ccccc12)N1CCN(Cc2ccncc2)CC1 (stereo not drawn)	-11.0%	-13.9%
Cc1ccccc1CC(=O)Nc1cccc2ncccc12	20.9%	8.9%
CCc1nc2ccccc2c(C(=O)OCC(=O)NC(N)=O)c1C	19.1%	7.8%
CCN1C(=O)CCc2cc(NS(=O)(=O)CC)ccc21	16.9%	9.0%
FC(F)(F)c1cccc(NC2(c3nnnn3-c3ccccc3)CCCC2)c1	-2.5%	67.5%
N#Cc1c(NC(=O)c2ccnn2C(F)F)sc2c1CCCC2	u	3.16µM*
O=C(COC(=O)c1ccccc1-c1ccc(C(F)(F)F)cc1)c1ccc([N+](=O)[O-])cc1	-14.7%	-19.5%
COc1ccc(CCNC(=O)C(C)n2nc(C)c3c(C)n(-c4ccccc4)nc3c2=O)cc1OC (stereo not drawn)	22.7%	8.9%
Cn1nc(CC(=O)Nc2cccc(OC(=O)c3ccc(Cl)cc3)c2)c2ccccc2c1=O	-12.5%	-9.5%
COc1ccc(S(=O)(=O)N(C)C)cc1NC(=O)Cc1nn(C)c(=O)c2ccccc12	0.0%	29.0%
CCNC(=O)NC(=O)C(C)Oc1ccc(C(=O)c2ccc(Cl)cc2)cc1 (stereo not drawn)	12.6µM*	u
Cc1cccc(-c2nnc(SCC(=O)N3CCCCC3)o2)c1	130.8%	8.9%
CCN1/C(=C/C=C/c2sc3ccccc3[n+]2CC)Sc2ccccc21	3.16µM*	u
Cc1cc2c(cc1C)N(Cc1ccc(Cl)cc1)C1=NCCCN12	20µM*	u
COc1ccc(-n2nnnc2C2CCN(S(=O)(=O)c3ccc(F)cc3Cl)CC2)cc1	-1.2%	-1.4%
Cc1ccc(S(=O)(=O)N2CCC(C(=O)NCc3cnn(-c4ccccc4)c3)CC2)cc1C	-4.3%	8.7%
Cc1ccc(C(=O)NC2CCC(C)CC2)cc1C (stereo not drawn)	183.6%	36.5%
COc1ccc(-n2nnnc2C2CCN(S(=O)(=O)c3cc(OC)ccc3OC)CC2)cc1	u	25.1µM*
COc1ccccc1NC(=O)c1ccc(-c2nc(COc3ccc(C)cc3)c(C)o2)cc1	u	25.1µM*
CCCOc1ccc(C(=O)C(CCC(CNC(C)(C)C)C(=O)c2ccc(OCCC)cc2)CNC(C)(C)C)cc1 (stereo not drawn)	u	28.2µM*
CSc1nc2c(c(=O)n(C)c(=O)n2C)n1Cc1cccc2ccccc12	15.8µM*	14.1µM*
